# Laboratory results as given in ChEMBL document CHEMBL3988442, “University of Dundee, Small-Polar-MMV Screening Library” (2021).
# About 950 (1.4%) of roughly 69,000 compounds showed an effect of 50% or more. The full list was thinned out, with strong results kept by preference.
# Tested on: Mycobacterium tuberculosis
# Assay: Cornell M. t heat shock assay; further: in the data most compounds retested in dose-response had high values
# Format: functional, organism-based
# Parameters: dose or concentration left out as unconfirmed
row,Compound,Percent Effect [%]
1,Cc1cn2c(n1)C(CNCC1=Cc3cc(Cl)ccc3OC1)CCC2 (centres undefined),99
2,CN1CCC(c2nnc3ccc(C(=O)NC4CCCC4)cn23)C1.O=C(O)C(F)(F)F (centres undefined),-23.72
3,COC[C@H]1CC[C@@H]2[C@@H](CCN2Cc2ccccn2)O1.O=C(O)C(F)(F)F.O=C(O)C(F)(F)F,-12.12
4,COc1ccc(CN2C[C@@H](N(C)Cc3ccco3)[C@H]3OCCC[C@H]32)cc1.O=C(O)C(F)(F)F.O=C(O)C(F)(F)F,2.974
5,CCc1ccsc1C(=O)N1CCN(CC(O)CC)CC1 (centres undefined),21.24
6,O=c1[nH]c2ccccc2cc1CN(Cc1ccccn1)CC1CCCO1 (centres undefined),51.43
7,Cl.Fc1ccc(Cc2cnc(C3CCCN3)cn2)cc1 (centres undefined),-27.64
8,O=S1(=O)C[C@@H]2[C@H](C1)N(Cc1cc(Cl)cc(Cl)c1)CCN2CC1CC1,99.37
9,CCc1nc2ccccc2c(=O)n1CC1(O)CCNCC1.Cl,-1.704
10,Cn1cc(CNC2CCCOc3c(Cl)cccc32)cn1 (centres undefined),12.93
11,Cc1cc(N(C)C)nc(C2CCCN2)n1.Cl.Cl (centres undefined),-13.2
12,COc1ccc(C(=O)N2CC(=O)N(Cc3cccs3)CC(O)C2)cc1 (centres undefined),14.04
13,Cc1ccc(N2CCO[C@H]3CN(Cc4nccs4)C[C@H]32)nn1.O=C(O)C(F)(F)F.O=C(O)C(F)(F)F,-20.26
14,Cc1cc(NCCCNS(C)(=O)=O)nc2ccccc12,-11.41
15,CC(c1ccco1)N(C)Cc1cccc(C(=O)Nc2nccn2C)c1 (centres undefined),105
16,Fc1ccc(F)c(CN2CCC(c3n[nH]c4ncccc34)CC2)c1.O=C(O)CC(O)(CC(=O)O)C(=O)O,-14.52
17,CCc1ccc2c(C3CN(S(C)(=O)=O)C3)ncn2c1,-5.732
18,CN1[C@H]2CC[C@@H]1CN(C(=O)c1ccc(-c3ccccc3)[nH]1)CC2,5.823
19,COCCn1ccc2ccc(C(=O)O)cc21,-0.8971
20,Clc1cccc(N2CCC(NCc3ncc[nH]3)C2)c1 (centres undefined),62.08
21,Cc1c(NCc2cccc(C#N)c2)cccc1S(=O)(=O)NC1CC1,50.22

row,Compound,Percent Effect [%]
1,Clc1ccc(C2(CNC3=NCCN3)CC2)cc1.I,-24.96
2,CC(=O)N[C@@H]1CN(C(=O)c2cccc(C(F)(F)F)c2)C[C@H]1O,-5.977
3,O=C(O)C(F)(F)F.c1cc(-c2ccc3nc(C4CCN(CC5CC5)CC4)nn3c2)cs1,-34.74
4,CC(C)CN1CC[C@H]2OCC[C@@H](C(=O)N3CCCO3)[C@@H]2C1.O=C(O)C(F)(F)F,-22.87
5,COc1ccc(CN2C[C@@H]3OCCN(CCN(C)C)[C@@H]3C2)cc1.O=C(O)C(F)(F)F.O=C(O)C(F)(F)F.O=C(O)C(F)(F)F,-21.44
6,CNC(=O)C1CN(c2ccc(F)cc2)CCN1.Cl (centres undefined),-9.726
7,CCOCC(=O)N1CCC2(CC1)CC(c1ccccc1)CO2 (centres undefined),16.4
8,CCC1(CC)Cc2ccccc2-c2nc(NCCO)[nH]c(=O)c21,-12.78
9,Cc1cc(=O)[nH]c(-n2nc(C)c(CCC(=O)NCc3ccco3)c2C)n1,61.79
10,CCN(CC)c1ccc(NC(=O)NCC2CCOC2)cn1 (centres undefined),3.627
11,CCCc1noc(CCC(=O)NC(C)c2nnc3n2CCCCC3)n1 (centres undefined),-4.52
12,CC(C)c1n[nH]c(C(=O)Nc2ccccn2)c1Br,-0.4918
13,OC1(CN2CCOC(CNc3cccnn3)C2)CCCCC1 (centres undefined),9.895
14,CCC(C)[C@H](N)c1nnc(SCC(=O)Nc2ccc(Br)cc2)o1.Cl (some centres undefined),-9.343
15,O=C(O)C(F)(F)F.O=C(O)C(F)(F)F.O=C1CO[C@@H]2CN(Cc3nccs3)C[C@H]2N1Cc1ccncc1,-20.96
16,CC(C)CN1C[C@@H]2CN(C(=O)c3cccn3C)C[C@@H]2C1=O,1.08
17,O=C(NCc1ccccn1)[C@@H]1CCO[C@@H]2CCN(Cc3ccoc3)C[C@H]21.O=C(O)C(F)(F)F.O=C(O)C(F)(F)F,8.703
18,O=C(O)C(F)(F)F.c1cnc(NCc2nnn3c2CN(Cc2ccsc2)CCC3)nc1,-34.33
19,CN(C)C(C(=O)Nc1nccs1)c1c(F)cccc1Cl (centres undefined),71.6
20,Cc1cnc(CN2CCN(c3ccc4nncn4n3)C(C)C2)cn1 (centres undefined),-3.544
21,CCS(=O)(=O)N1CCC2(CCCN(Cc3cc(OC)ccc3F)C2)C1 (centres undefined),24.11

row,Compound,Percent Effect [%]
1,CC1CCN(C(=O)C2(Cc3cc(C4CCOC4)no3)CCNCC2)CC1.Cl (centres undefined),3.404
2,OCc1csc(N2CCCC(COc3cccc(F)c3)C2)n1 (centres undefined),-18.57
3,CCc1c(C)nc(-n2nc(-c3cccs3)cc2N)[nH]c1=O,106.4
4,Cc1ccc(CN2Cc3nnn(C)c3C(COCc3ccccn3)C2)s1.O=C(O)C(F)(F)F.O=C(O)C(F)(F)F (centres undefined),-10.17
5,C1CN(CC2CC2)C(COCC2CC2)c2nnn(CC3CC3)c21.O=C(O)C(F)(F)F (centres undefined),-14.94
6,CCn1nc(C)c(NC(=O)c2cc(NC(=O)C3CC3)n(C)n2)c1C,-24.03
7,O=C(O)c1cc(-c2ccn(CC3CC3)n2)n2ccccc12,-0.3144
8,CCOC1CC2(CCN(C(=O)COC)CC2)c2cc(C)ccc21 (centres undefined),-4.26
9,COc1ccccc1N1CCN(C(=O)Cn2nc(C)cc2C)CC1(C)C,8.115
10,CCn1nc(C)c(CN(C)S(=O)(=O)c2cnn(C)c2)c1C,0.2173
11,c1ccc(-c2nc3c(c(NCCn4cccc4)n2)CCNCC3)nc1,-4.2
12,Cl.O=C(CCC1CCCC1)N1CCCC(c2ncc3c(n2)CCNC3)C1 (centres undefined),-5.492
13,CC(C)CCOCCNC(=O)Nc1cc(C(F)(F)F)c[nH]c1=O,62.92
14,CN(C)S(=O)(=O)N1CCO[C@H]2[C@H](Oc3cccnc3)CC[C@@H]21.O=C(O)C(F)(F)F,-23.12
15,Cc1nc(Nc2nnc(C)s2)cc(C2CCCN2)n1.Cl (centres undefined),-7.337
16,Cc1cc(CNc2cncc(C(=O)N(C)C)n2)c2[nH]c(C)c(C)c2c1,-11.36
17,Cc1csc2ncc(-c3ccnc(N4CCC[C@@H]4CO)n3)c(=O)n12,-11.68
18,O=C(N1CCCC1)N1CCC[C@]2(C[C@@H](Oc3ncccc3F)CO2)C1.O=C(O)C(F)(F)F,-4.547
19,Cn1cc(CN2CCC[C@]3(C[C@H](Oc4ncccc4F)CO3)C2)cn1.O=C(O)C(F)(F)F.O=C(O)C(F)(F)F,15.03
20,COc1cc(CN2CC(=O)N(c3ccc(C)cc3)CC2C)cc(OC)c1 (centres undefined),23.62
21,O=C1CCNc2ccc(F)cc2CN1Cc1ccco1,32.83

row,Compound,Percent Effect [%]
1,CN(C)CCOCc1nnc2n1CCN(CC1CC1)CC2.O=C(O)C(F)(F)F.O=C(O)C(F)(F)F,-19.96
2,Cc1cc(NCCSc2nccn2C)n2ncnc2n1,-35.12
3,CC(=O)N1CCN(Cc2ccc(C)o2)CC2(CC(=O)N(C)C2)C1.O=C(O)C(F)(F)F (centres undefined),-2.414
4,CCn1ncc2c1CCCC2NCc1ccc(C)s1 (centres undefined),16.54
5,CC1CCN(CCCNC(=O)NC(C)c2nncn2C)CC1 (centres undefined),68.75
6,CCOCC1c2c(ncn2C)CCN1C(=O)c1ccoc1 (centres undefined),35.15
7,COCCN(CC1CC1)c1nc(CCN)nc2sc(C)c(C)c12,9.263
8,O=C(O)C(F)(F)F.O=C(O)C(F)(F)F.c1cncc(-c2ccc3c(c2)CCC32CCN(Cc3nccs3)CC2)c1,74.6
9,CCn1cc(CNc2ccc(Br)c(OC)c2)cn1,-14.65
10,c1ccc(Cn2ccnc2CN2CCCC2c2noc(C3CC3)n2)cc1 (centres undefined),104.2
11,O=C(CN1CCOC(CNc2cccnn2)C1)NCc1cccs1 (centres undefined),104.8
12,COc1ccc(Cl)cc1CS(=O)(=O)Cc1noc(C)n1,-24.6
13,CS(=O)(=O)N1CCC2(CC1)COC(COc1ccccn1)C2.O=C(O)C(F)(F)F (centres undefined),-12.81
14,O=C(CC1CC1)N1CCn2cc(Cn3cccn3)nc2C1.O=C(O)C(F)(F)F,-0.6568
15,Cc1nc(Nc2ccccn2)cc(C2CCCN2Cc2ncc[nH]2)n1 (centres undefined),21.63
16,CN1CCN(C(=O)c2cnsn2)c2cc(F)ccc21,57.04
17,CCc1nnc2n1CC(CNCc1nc(C)c(C)o1)CC2 (centres undefined),-15.23
18,COc1cccc(Nc2nc(C3CCNCC3)c3sc(C)c(C)n23)c1.Cl,44.92
19,CCN(Cc1noc(C)n1)C(=O)CCn1c(C)cc2ccccc21,72.72
20,CC[C@H]1CN2CC[C@H]1C[C@@H]2CNCc1ccc(OC)cc1,-7.267
21,CC(=O)N1N=C(c2cccs2)OC1C(=O)Nc1ccccc1 (centres undefined),6.727
